According to PubChem BioAssay AID1159580 (chemical genetic matrix, 2015):
Values joined by “and” are separate entries in the source; they are usually repeats but may differ in a detail not shown here. Equal values may be shown once. Out of some 5,500 compounds screened, about 2,000 (36%) were called active. Roughly 18% stayed inconclusive and do not appear here. Rule as the data show it: active = normalized growth mostly below about 0.91 (no sharp cut-off); inconclusive = no clear call, values can overlap the other calls; inactive = mostly above about 0.92. The list shows a part of the results.

Assay: chemical genetic growth profiling, strain panel (AID 1159580);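 also: tested at 20 µM; growth read once vehicle control cultures reached saturation at 30 °C; 1 = growth at the plate median or of vehicle wells; lower values mean less growth of the strain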
Conditions: S. cerevisiae deletion strains, growth OD
[1] = locus YGR078C, strain PAC10, hits give low values
[2] = locus YNL153C, strain GIM3, hits give low values

Measured: normalized growth

Cn1c(=O)c2[nH]c(-c3ccc(S(=O)(=O)O)cc3)nc2n(C)c1=O
inactive: locus YAL040C, strain CLN3, hits give low values 1.01 | locus YCL061C, strain MRC1 (second series), hits give low values 1.01 | locus YER002W, strain NOP16, hits give low values 1.01 | [1] 1.01 | [2] 1.03 | locus YNL175C, strain NOP13, hits give low values 1.01 | locus YNL197C, strain WHI3, hits give low values 0.993 | locus YNL224C, strain SQS1, hits give low values 1 | locus YOR083W, strain WHI5 (second series), hits give low values 0.98 | locus YPL055C, strain LGE1, hits give low values 1 | locus YPL241C, strain CIN2, hits give low values 1.02

COC(=O)CC1C(C)(C)C(OC(C)=O)[C@@H]2[C@@H](OC(C)=O)[C@]34O[C@@]2(O)[C@]1(C)C3CC[C@]1(C)C4=CC(=O)O[C@H]1c1ccoc1 (stereo not given in full)
inactive: locus YAL013W, strain DEP1, hits give low values 1.02 | locus YAL021C, strain ccr4, hits give low values 1.03 | locus YAL026C, strain drs2, hits give low values 0.991 | locus YAL030W, strain snc1, hits give low values 1.01 | locus YBL061C, strain skt5, hits give low values 0.998 | locus YBR009C, strain hhf1, hits give low values 1.03 | locus YBR021W, strain FUR4, hits give low values 1.04 | locus YBR023C, strain chs3, hits give low values 1.01 | locus YBR171W, strain sec66, hits give low values 1 | locus YBR229C, strain ROT2, hits give low values 0.96 | locus YBR231C, strain swc5, hits give low values 1.01 | locus YBR279W, strain paf1, hits give low values 1.01 | locus YCL011C, strain gbp2, hits give low values 1.01 | locus YCL016C, strain dcc1, hits give low values 1.02 | locus YCL029C, strain bik1, hits give low values 1.02 | locus YCL061C, strain MRC1, hits give low values 1.01 | locus YCL069W, strain vba3, hits give low values 1.01 | locus YCR088W, strain abp1, hits give low values 1.01 | locus YDL005C, strain med2, hits give low values 0.991 | locus YDL035C, strain GPR1, hits give low values 0.98 | locus YDL040C, strain nat1, hits give low values 1.02 | locus YDL074C, strain BRE1, hits give low values 1.03 | locus YDL101C, strain DUN1, hits give low values 1.02 | locus YDL134C, strain PPH21, hits give low values 1.05 | locus YDL185W, strain tfp1, hits give low values 0.977 | locus YDL192W, strain arf1, hits give low values 0.983 | locus YDR001C, strain nth1, hits give low values 1.01 | locus YDR069C, strain doa4, hits give low values 1.02 | locus YDR101C, strain arx1, hits give low values 0.975 | locus YDR137W, strain rgp1, hits give low values 0.93 | locus YDR150W, strain NUM1, hits give low values 1.01 | locus YDR159W, strain sac3, hits give low values 1 | locus YDR162C, strain NBP2, hits give low values 1 | locus YDR195W, strain ref2 1.01 | locus YDR297W, strain sur2, hits give low values 1.02 | locus YDR318W, strain mcm21, hits give low values 0.997 | locus YDR334W, strain swr1, hits give low values 1.01 | locus YDR335W, strain msn5, hits give low values 1.01 | locus YDR388W, hits give low values 1.02 | locus YDR392W, strain spt3, hits give low values 1.07 | locus YDR502C, strain sam2, hits give low values 1.03 | locus YEL003W, strain gim4, hits give low values 1.01 | locus YEL037C, strain rad23, hits give low values 1 | locus YEL061C, strain CIN8 (second series), hits give low values 1 | locus YEL061C, strain CIN8, hits give low values 1 | locus YER015W, strain faa2, hits give low values 1.01 | locus YER016W, strain bim1, hits give low values 1.01 | locus YER110C, hits give low values 0.998 | locus YER111C, strain swi4, hits give low values 0.988 | locus YER155C, strain BEM2 (second series), hits give low values 1.05 | locus YER155C, strain BEM2, hits give low values 1.01 | locus YER167W, strain BCK2, hits give low values 0.991 | locus YFR010W, strain ubp6, hits give low values 1 | locus YGL078C, strain dbp3, hits give low values 1.01 | locus YGL086W, strain mad1, hits give low values 1.02 | locus YGL167C, strain pmr1, hits give low values 1.01 | locus YGL173C, strain kem1, hits give low values 1 | locus YGL227W, strain vid30, hits give low values 1 | locus YGL240W, strain doc1, hits give low values 1.01 | locus YGL248W, strain PDE1, hits give low values 1.03 | locus YGL253W, strain hxk2, hits give low values 0.953 | [1] 1.05 | locus YGR135W, strain pre9, hits give low values 1.08 | locus YGR252W, strain gcn5, hits give low values 1.09 | locus YHR013C, strain ard1, hits give low values 1.02 | locus YHR027C, strain rpn1, hits give low values 1.01 | locus YHR030C, strain SLT2, hits give low values 1.03 | locus YHR079C, strain IRE1 (second series), hits give low values 0.989 | locus YHR079C, strain IRE1, hits give low values 1.04 | locus YHR094C, strain hxt1, hits give low values 1 | locus YHR129C, strain ARP1, hits give low values 1.02 | locus YHR142W, strain chs7, hits give low values 0.983 | locus YHR200W, strain rpn10, hits give low values 1.03 | locus YIL066C, strain RNR3, hits give low values 0.979 | locus YIL073C, strain SPO22, hits give low values 0.988 | locus YIL125W, strain kgd1, hits give low values 0.991 | locus YIR030C, strain dcg1, hits give low values 0.996 | locus YJL092W, strain hpr5, hits give low values 1.01 | locus YJL095W, strain BCK1 (second series), hits give low values 0.999 | locus YJL095W, strain BCK1, hits give low values 1.07 and 1.02 | locus YJL115W, strain asf1, hits give low values 0.998 | locus YJL129C, strain trk1, hits give low values 0.984 | locus YJL134W, strain LCB3, hits give low values 0.996 | locus YJL154C, strain vps35, hits give low values 1.02 | locus YJL164C, strain tpk1, hits give low values 1 | locus YJL166W, strain qcr8, hits give low values 1.01 | locus YJL168C, strain set2, hits give low values 1.02 | locus YJL187C, strain SWE1 (second series), hits give low values 1.04 | locus YJR066W, strain TOR1, hits give low values 0.963 | locus YKL009W, strain mrt4, hits give low values 0.921 | locus YKL068W, hits give low values 0.99 | locus YKL085W, strain MDH1 (second series), hits give low values 1.01 | locus YKL085W, strain MDH1, hits give low values 1.01 | locus YKL160W, strain elf1, hits give low values 1.01 | locus YKL190W, strain CNB1, hits give low values 1 | locus YKR001C, strain vps1, hits give low values 0.978 | locus YKR026C, strain gcn3, hits give low values 1.01 | locus YKR091W, strain srl3, hits give low values 1.01 | locus YLL001W, strain dnm1, hits give low values 1 | locus YLL026W, hits give low values 0.999 | locus YLL041C, strain sdh2, hits give low values 0.998 | locus YLR027C, strain aat2, hits give low values 1.01 | locus YLR039C, strain RIC1, hits give low values 0.934 | locus YLR058C, strain SHM2, hits give low values 0.988 | locus YLR102C, strain apc9, hits give low values 1.01 | locus YLR113W, strain HOG1, hits give low values 0.998 | locus YLR221C, strain rsa3, hits give low values 1.03 | locus YLR258W, strain gsy2, hits give low values 1 | locus YLR262C, strain YPT6 (second series), hits give low values 0.963 | locus YLR262C, strain YPT6, hits give low values 0.899 | locus YLR268W, strain sec22, hits give low values 0.983 | locus YLR320W, strain mms22, hits give low values 1.01 | locus YLR330W, strain CHS5, hits give low values 1.01 | locus YLR342W, strain FKS1 (second series), hits give low values 1.06 | locus YLR342W, strain FKS1, hits give low values 1.01 | locus YLR357W, strain rsc2, hits give low values 1.06 | locus YLR370C, strain arc18, hits give low values 1.03 | locus YLR371W, strain rom2, hits give low values 1.01 | locus YLR384C, strain iki3, hits give low values 0.99 | locus YLR418C, strain cdc73, hits give low values 1.07 | locus YML016C, strain PPZ1, hits give low values 1.01 | locus YML032C, strain rad52, hits give low values 0.991 | locus YML120C, strain ndi1, hits give low values 1.03 | locus YML124C, strain tub3, hits give low values 0.997 | locus YMR058W, strain fet3, hits give low values 1.01 | locus YMR078C, strain ctf18, hits give low values 0.998 | locus YMR125W, strain sto1, hits give low values 1.02 | locus YMR129W, hits give low values 0.996 | locus YMR205C, strain PFK2, hits give low values 1.02 | locus YMR223W, strain ubp8, hits give low values 1.03 | locus YMR231W, strain pep5, hits give low values 0.994 | locus YMR307W, strain GAS1, hits give low values 1.02 | locus YNL067W, strain RPL9B, hits give low values 1.05 | locus YNL071W, strain lat1, hits give low values 1.01 | locus YNL128W, strain TEP1, hits give low values 0.97 | [2] 1.05 | locus YNL183C, strain NPR1, hits give low values 0.978 | locus YNL209W, strain ssb2, hits give low values 1.02 | locus YNL233W, strain BNI4, hits give low values 1.08 | locus YNL248C, strain rpa49, hits give low values 0.999 | locus YNL250W, strain rad50, hits give low values 1 | locus YNL271C, strain bni1, hits give low values 1 | locus YNL298W, strain CLA4, hits give low values 1.01 | locus YNL307C, strain MCK1, hits give low values 1.01 | locus YNL322C, strain KRE1 (second series), hits give low values 1.01 | locus YNR049C, strain mso1, hits give low values 1.01 | locus YNR052C, strain pop2, hits give low values 1.06 | locus YOL012C, strain htz1 1.16 | locus YOL147C, strain pex11, hits give low values 1 | locus YOR001W, strain rrp6, hits give low values 1.02 | locus YOR061W, strain CKA2, hits give low values 0.946 | locus YOR069W, strain VPS5, hits give low values 1.01 | locus YOR070C, strain gyp1, hits give low values 1.01 | locus YOR080W, strain dia2, hits give low values 1 | locus YOR083W, strain WHI5, hits give low values 1.01 | locus YOR106W, strain vam3, hits give low values 1.02 | locus YOR136W, strain idh2, hits give low values 1.02 | locus YOR144C, strain elg1, hits give low values 1 | locus YOR184W, strain ser1, hits give low values 0.957 | locus YOR231W, strain MKK1, hits give low values 0.995 | locus YOR265W, strain rbl2, hits give low values 1 | locus YOR270C, strain vph1, hits give low values 0.806 | locus YOR290C, strain snf2, hits give low values 1.01 | locus YOR316C, strain cot1, hits give low values 1.01 | locus YPL051W, strain arl3, hits give low values 1.02 | locus YPL078C, strain atp4, hits give low values 1 | locus YPL106C, strain sse1, hits give low values 1.06 | locus YPL240C, strain hsp82, hits give low values 1.01 | locus YPL256C, strain CLN2, hits give low values 1.04 | locus YPR119W, strain clb2, hits give low values 1 | locus YPR141C, strain kar3, hits give low values 0.979 | locus YPR163C, strain tif3, hits give low values 1.01 | locus YPR167C, strain met16, hits give low values 1.01 | strain wtn01, hits give low values 0.982
